# Experimental data published in PubChem BioAssay (NCI).
# This is part of a sample that, as a whole, favours compounds with a hit. Of some 83,000 tested, about 20% had one in any assay.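 48-hour exposure, single concentration, 96-well plates; percent growth endpoint where 0 means no net growth. Active: below 10.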 Values without a mark were called inactive. The source made the active and inactive calls.
# What was measured:
# Assay in all cases: NCI-60 one-dose screen, 48 h (100 = growth as untreated, 0 = no growth, -100 = all killed)
# Details in all cases: 10 µM unless noted
# BT-549 breast = test system: BT-549 breast
# MDA-MB-435 melanoma = test system: MDA-MB-435 melanoma
# SW-620 colon = test system: SW-620 colon
# MCF7 breast = test system: MCF7 breast
# HCT-116 colon = test system: HCT-116 colon
# HCC-2998 colon = test system: HCC-2998 colon
# KM12 colon = test system: KM12 colon
Structure (SMILES),growth (BT-549 breast),growth (MDA-MB-435 melanoma),growth (SW-620 colon),growth (MCF7 breast),growth (HCT-116 colon),growth (HCC-2998 colon),growth (KM12 colon)
CC1(C)CC[C@]2(c3nnc(-c4ccncc4)o3)CC[C@]3(C)C(=CC[C@@H]4[C@@]5(C)CCC(=O)C(C)(C)[C@@H]5CC[C@]43C)[C@@H]2C1,80.3%,79.6%,85.2%,64.6%,61.3%,94.8%,93.8%
C[C@@H]1C(=O)[C@@H]2C[C@@H](O)[C@@H](O)C[C@]2(C)[C@H]2CC[C@@]3(C)C(=C12)CC[C@@H]3[C@@](C)(O)[C@H](O)CCC(C)(C)O,102%,108%,106%,104%,103%,97.3%,114%
COc1cc([C@H](C)c2ccc3ccccc3c2)cc(OC)c1OC,39.1%,0.308% (active),28.5%,14.8%,6.72% (active),26.5%,19.6%
CCOC(=O)NC(Cc1ccccc1)c1ccccc1 (stereo unspecified),96.5%,114%,95.2%,101%,96%,104%,110%
Nc1cccc(C(=O)Nc2ccc3c(O)c(N=Nc4ccc(N=Nc5ccc(S(=O)(=O)O)cc5)cc4)c(S(=O)(=O)O)cc3c2)c1,98.6%,105%,107%,97.2%,95%,114%,108%
COc1cc(NCC(=O)Nc2cc(Nc3cccc(C(F)(F)F)c3)ncn2)c(Cl)c(OC)c1Cl,88.9%,102%,104%,85.8%,87.4%,103%,92.3%
CC(=O)OCC1SC(OC(C)=O)C(NC(=O)/C=C/CCl)C(OC(C)=O)C1OC(C)=O (stereo unspecified),105%,101%,107%,85.8%,101%,104%,102%
O=C(NCc1ccccc1)c1ccc2c(c1)NC(=O)[C@@H]1CCCN21,110%,99.6%,96.4%,85.4%,105%,88%,84%
C=C(C)[C@@H]1CC[C@]2(C(=O)N3CCN(C)CC3)CC[C@]3(C)[C@H](CC[C@@H]4[C@@]5(C)C/C(=C/c6ccco6)C(=O)C(C)(C)[C@@H]5CC[C@]43C)[C@@H]12,79.5%,72.8%,74%,36.1%,46.9%,92.3%,72.5%
COc1ccc(/C(=N\O)c2cc(C)c(OC)c(C)c2)cc1O,19.3%,-23.8% (active),31%,19.1%,6.63% (active),26.2%,14.8%
O=C1C(=O)c2c(nc3ccc(C(F)(F)F)cn23)-c2ccccc21,-85.2% (active),-84.4% (active),-60.4% (active),-55.5% (active),-74.9% (active),-90.4% (active),-61.7% (active)
COc1cc(C2=NN(c3ccccc3)C(c3cccc(Nc4ccnc5cc(C(F)(F)F)ccc45)c3)C2)cc(OC)c1OC (stereo unspecified),114%,104%,94.8%,80.6%,89.7%,90%,88.1%
C#C[C@@]1(O)[C@@H](CO)O[C@@H](n2ccc3c(N)ncnc32)[C@@H]1O,-8.06% (active),-28.9% (active),1.33% (active),3.61% (active),5.2% (active),-44.2% (active),0.307% (active)
NS(=O)(=O)c1ccc(-n2nc(-c3ccccc3)ccc2=O)cc1,123%,113%,108%,96%,102%,108%,99.6%
CCCn1c(N)c(C(N)=O)sc1=S,118%,109%,101%,106%,101%,110%,97.4%
COc1cc(/C=C/CO)cc(OC)c1O[C@@H]1O[C@H](CO)[C@@H](O)[C@H](O)[C@H]1O,104%,102%,94%,93.2%,95.8%,102%,105%
COc1ccc(-c2nnc(N3CCN(C(=O)CN4CCN(c5ccccc5)CC4)CC3)nc2-c2ccc(OC)cc2)cc1,-16.1% (active),22.7%,35.7%,11.7%,8.34% (active),22.2%,16.8%

Structure (SMILES),growth (BT-549 breast),growth (MDA-MB-435 melanoma),growth (SW-620 colon),growth (MCF7 breast),growth (HCT-116 colon),growth (HCC-2998 colon),growth (KM12 colon)
O=[N+]([O-])c1ccc(N=Nc2c(O)c(N=Nc3cc([N+](=O)[O-])cc([N+](=O)[O-])c3O)cc(N=Nc3cc(S(=O)(=O)O)cc4cc(S(=O)(=O)O)cc(O)c34)c2O)cc1,104%,107%,108%,99.6%,80.9%,104%,103%
Sc1cccc2cccnc12,48.4%,44.9%,38.7%,26.8%,11.5%,40%,25.4%
O=C(Nc1ccccc1)NS(=O)(=O)c1c[nH]c(=S)[nH]c1=O,92.1%,108%,105%,100%,93.8%,114%,105%
CC(C)CSc1nc(Nc2ccccc2)c(C#N)c(-c2ccc(F)cc2)n1,28%,77.4%,55.2%,69%,7.9% (active),69.1%,73.2%
CC(=O)Nc1ccc2c(c1)Cc1cc(F)ccc1-2,93.8%,107%,105%,82.2%,102%,94.3%,95.6%
CCC[S@@](=O)c1ccc2nc(NC(=O)OC)[nH]c2c1,79.1%,16.6%,71%,61.9%,79.6%,90%,65.6%
N#CC1C(c2ccc(Cl)cc2)=Nc2c(c(-c3ccccc3)nn2-c2ccccc2)C12C(=O)Nc1ccc(Cl)cc12 (stereo unspecified),50%,34.5%,42.1%,28.4%,26.2%,55.2%,26.1%
C=CCn1c(SCC(=O)Nc2ccc(C(=O)/C=C/c3cc(OC)c(OC)c(OC)c3)cc2)nnc1-c1ccccc1,95.5%,50%,73.2%,13.6%,15.8%,108%,54.4%
COc1ccc(Cc2nc(C#N)c(N3CCN(c4ccc(F)cc4)CC3)o2)cc1,94.5%,84.6%,97.7%,79.7%,78.2%,93.8%,78.8%
N#CCNc1ccc(C(=O)O)cc1,106%,101%,103%,98.9%,103%,104%,105%
C[C@]12CC[C@@H]3c4ccc(O)cc4CC[C@H]3[C@@H]1C[C@H](O)C2,79.1%,0.155% (active),33.9%,61%,49.1%,87.6%,76.3%
CC(C)(C)CC(C)(C)Cc1ccc(OCCOCC[N+](C)(C)Cc2ccccc2)cc1,-16% (active),-23.9% (active),30.2%,12.9%,20.8%,-10% (active),-52.6% (active)
N#Cc1ccc(N2Cc3cc(Cl)ccc3OC3=C2C(=O)N(Cc2ccc(F)cc2)C3=O)cc1,-63.3% (active),-48.8% (active),-81% (active),-19.5% (active),-90.4% (active),42.2%,52.6%
Cc1nnc(/N=C2\NC(=O)/C(=C/c3ccsc3)S2)s1,94.6%,91.5%,98.8%,79%,83.6%,95.7%,84.7%
COc1ccc(/C=C/C(=O)Nc2ncnc3nc[nH]c23)cc1,103%,91.1%,110%,78.9%,101%,111%,95.8%
C=C1C(=O)O[C@H]2[C@H]1CC/C(COC(=O)CCCCC(=O)OC/C1=C/CC[C@@]3(C)O[C@H]3[C@H]3OC(=O)C(=C)[C@@H]3CC1)=C\CC[C@@]1(C)O[C@@H]21,61.1%,56.2%,25.1%,21.3%,3.28% (active),100%,90.6%
